Common to all, as to assay: DAPPL (digital affinity profiling via proximity ligation, sequencing); 10 mM Tris-HCl pH 7.5, 50 mM NaCl, 1 mM DTT, 4% glycerol, room temperature, 30 min; GST-TFs on glutathione beads, 16-mer random dsDNA library, 0.1% formaldehyde crosslink after washing; high values mean tight binding
Test [1] addresses T1, FLI1 (Homo sapiens, UniProt Q01543 1-452).
T1 sequence: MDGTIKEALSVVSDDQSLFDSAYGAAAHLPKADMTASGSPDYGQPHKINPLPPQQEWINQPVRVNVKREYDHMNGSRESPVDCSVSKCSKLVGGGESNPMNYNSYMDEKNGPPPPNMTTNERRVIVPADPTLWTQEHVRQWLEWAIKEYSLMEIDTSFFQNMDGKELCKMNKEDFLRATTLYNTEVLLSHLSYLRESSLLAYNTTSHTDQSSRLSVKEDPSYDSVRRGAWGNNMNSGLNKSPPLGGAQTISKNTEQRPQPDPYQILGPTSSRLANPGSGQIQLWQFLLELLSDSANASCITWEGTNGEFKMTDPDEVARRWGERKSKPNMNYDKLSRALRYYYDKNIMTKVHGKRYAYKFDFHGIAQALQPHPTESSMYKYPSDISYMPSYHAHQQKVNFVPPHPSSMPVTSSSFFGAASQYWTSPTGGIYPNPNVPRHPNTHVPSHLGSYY
The following applies: protein: recombinant; tags: N-terminal GST; dsDNA, one strand shown. Summed up: (§1)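 Binding signal is defined as a hexamer's read frequency for one factor over its frequency for the tag-only sample. To obtain reads, GST-fused human transcription factors were expressed in yeast, captured on glutathione beads, barcoded with DNA and pooled with that sample. Pools met 200 nmole of a 16-mer random double-stranded DNA library in Tris/NaCl/DTT/glycerol buffer for 30 min at room temperature before washing, 0.1% formaldehyde crosslinking, proximity ligation (BsaI/T4 ligase, 1 h, 37 °C), PCR and Illumina NextSeq500 sequencing.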

The target of test [2] is T2, ELK1 (Homo sapiens, UniProt P19419 1-428).
T2 sequence: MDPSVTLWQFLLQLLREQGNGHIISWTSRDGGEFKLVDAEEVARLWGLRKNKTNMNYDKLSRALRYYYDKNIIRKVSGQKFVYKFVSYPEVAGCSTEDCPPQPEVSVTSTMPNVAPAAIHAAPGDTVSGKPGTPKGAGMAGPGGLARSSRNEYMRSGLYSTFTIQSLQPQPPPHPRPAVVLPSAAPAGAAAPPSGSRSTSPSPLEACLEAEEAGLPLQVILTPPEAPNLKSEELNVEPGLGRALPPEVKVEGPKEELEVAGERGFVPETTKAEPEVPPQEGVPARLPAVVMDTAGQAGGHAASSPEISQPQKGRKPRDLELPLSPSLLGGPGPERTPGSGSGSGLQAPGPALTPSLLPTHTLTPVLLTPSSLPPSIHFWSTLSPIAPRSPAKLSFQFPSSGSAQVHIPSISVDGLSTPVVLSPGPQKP
The following applies: protein: recombinant; tags: N-terminal GST; dsDNA, one strand shown. Summed up: as §1

Test [3] has as its target T3, ERG (Homo sapiens, UniProt P11308 1-479).
T3 sequence: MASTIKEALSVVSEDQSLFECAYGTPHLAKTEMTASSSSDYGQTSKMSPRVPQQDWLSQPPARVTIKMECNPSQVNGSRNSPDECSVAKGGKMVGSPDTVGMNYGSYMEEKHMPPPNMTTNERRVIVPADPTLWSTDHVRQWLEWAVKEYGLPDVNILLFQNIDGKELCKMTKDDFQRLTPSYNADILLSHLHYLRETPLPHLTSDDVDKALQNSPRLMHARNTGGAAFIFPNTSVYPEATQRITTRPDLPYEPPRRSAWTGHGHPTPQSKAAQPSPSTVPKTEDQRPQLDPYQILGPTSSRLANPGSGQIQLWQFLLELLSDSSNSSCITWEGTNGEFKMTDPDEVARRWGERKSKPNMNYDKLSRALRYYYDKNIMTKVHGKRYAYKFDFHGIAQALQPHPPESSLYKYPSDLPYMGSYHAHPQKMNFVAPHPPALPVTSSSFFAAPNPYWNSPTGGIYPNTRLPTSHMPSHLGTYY
As to conditions: protein: recombinant; tags: N-terminal GST; dsDNA, one strand shown. The method in brief: as §1

The target in test [4] is ELF1 (Homo sapiens, UniProt P32519 1-619). As to conditions: protein: recombinant; tags: N-terminal GST; dsDNA, one strand shown. Summed up:
as §1

The target in test [5] is T4, EHF (Homo sapiens, UniProt Q9NZC4 1-300).
T4 sequence: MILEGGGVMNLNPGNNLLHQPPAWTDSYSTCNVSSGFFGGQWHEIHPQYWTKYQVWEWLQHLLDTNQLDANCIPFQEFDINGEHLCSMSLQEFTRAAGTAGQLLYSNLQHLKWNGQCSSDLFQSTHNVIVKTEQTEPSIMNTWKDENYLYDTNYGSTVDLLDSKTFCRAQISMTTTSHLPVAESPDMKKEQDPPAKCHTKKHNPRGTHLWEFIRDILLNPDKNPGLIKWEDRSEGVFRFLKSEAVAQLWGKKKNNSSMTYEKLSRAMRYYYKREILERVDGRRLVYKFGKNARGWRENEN
As to conditions: protein: recombinant; tags: N-terminal GST; dsDNA, one strand shown. The method in brief: as §1

Test [6] addresses SPI1 (Homo sapiens, UniProt P17947 1-270). As to conditions: protein: recombinant; tags: N-terminal GST; dsDNA, one strand shown. Summed up: as §1
Test [7] addresses SPIB (Homo sapiens, UniProt Q01892 1-262). As to conditions: protein: recombinant; tags: N-terminal GST; dsDNA, one strand shown. The method in brief:
as §1

Test [8] has as its target T5, ELK3 (Homo sapiens, UniProt P41970 1-407).
T5 sequence: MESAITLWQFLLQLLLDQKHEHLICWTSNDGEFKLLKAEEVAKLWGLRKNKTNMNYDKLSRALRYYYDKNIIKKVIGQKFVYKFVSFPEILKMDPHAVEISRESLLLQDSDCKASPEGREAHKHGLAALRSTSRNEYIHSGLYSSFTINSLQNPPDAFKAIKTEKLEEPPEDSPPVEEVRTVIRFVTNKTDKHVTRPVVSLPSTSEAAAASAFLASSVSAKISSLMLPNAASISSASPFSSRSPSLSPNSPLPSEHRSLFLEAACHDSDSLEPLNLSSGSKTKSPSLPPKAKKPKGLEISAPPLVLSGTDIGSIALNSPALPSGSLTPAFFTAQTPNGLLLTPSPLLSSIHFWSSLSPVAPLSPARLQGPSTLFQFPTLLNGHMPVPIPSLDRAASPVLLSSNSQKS
As to conditions: protein: recombinant; tags: N-terminal GST; dsDNA, one strand shown. The method in brief: as §1

Test [9] deals with T6, FEV (Homo sapiens, UniProt Q99581 1-238).
T6 sequence: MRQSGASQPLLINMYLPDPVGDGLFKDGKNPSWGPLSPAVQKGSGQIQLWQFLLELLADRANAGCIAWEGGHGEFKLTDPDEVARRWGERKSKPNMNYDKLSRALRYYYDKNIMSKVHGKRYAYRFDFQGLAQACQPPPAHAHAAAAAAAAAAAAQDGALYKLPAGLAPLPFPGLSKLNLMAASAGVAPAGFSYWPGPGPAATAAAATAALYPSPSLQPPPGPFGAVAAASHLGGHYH
As to conditions: protein: recombinant; tags: N-terminal GST; dsDNA, one strand shown. The method in brief: as §1

Test [10] addresses ETV5 (Homo sapiens, UniProt P41161 1-510). The following applies: protein: recombinant; tags: N-terminal GST; dsDNA, one strand shown. Summed up:
as §1

For test [11], the target named is HSF1 (Homo sapiens, UniProt Q00613 1-529). As to conditions: protein: recombinant; tags: N-terminal GST; chain copies: 3; dsDNA, one strand shown. The method in brief:
as §1

In test [12] the target is ELF4 (Homo sapiens, UniProt Q99607 1-663). As to conditions: protein: recombinant; tags: N-terminal GST; dsDNA, one strand shown. Summed up:
as §1

Test [13] has as its target T7, ELK4 (Homo sapiens, UniProt P28324-2 1-405).
T7 sequence: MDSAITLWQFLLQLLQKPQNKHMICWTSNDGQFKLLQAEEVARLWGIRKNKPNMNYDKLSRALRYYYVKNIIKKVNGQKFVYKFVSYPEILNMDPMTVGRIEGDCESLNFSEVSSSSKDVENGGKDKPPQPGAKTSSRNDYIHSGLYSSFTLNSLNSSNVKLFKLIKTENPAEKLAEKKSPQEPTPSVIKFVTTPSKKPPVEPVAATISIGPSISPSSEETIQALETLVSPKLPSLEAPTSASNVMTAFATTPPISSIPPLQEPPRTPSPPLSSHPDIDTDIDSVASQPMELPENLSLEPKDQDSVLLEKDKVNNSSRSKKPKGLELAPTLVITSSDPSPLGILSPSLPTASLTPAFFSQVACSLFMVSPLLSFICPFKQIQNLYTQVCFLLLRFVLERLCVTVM
As to conditions: protein: recombinant; tags: N-terminal GST; dsDNA, one strand shown. The method in brief: as §1

Test [14] deals with T8, ETV2 (Homo sapiens, UniProt O00321 1-342).
T8 sequence: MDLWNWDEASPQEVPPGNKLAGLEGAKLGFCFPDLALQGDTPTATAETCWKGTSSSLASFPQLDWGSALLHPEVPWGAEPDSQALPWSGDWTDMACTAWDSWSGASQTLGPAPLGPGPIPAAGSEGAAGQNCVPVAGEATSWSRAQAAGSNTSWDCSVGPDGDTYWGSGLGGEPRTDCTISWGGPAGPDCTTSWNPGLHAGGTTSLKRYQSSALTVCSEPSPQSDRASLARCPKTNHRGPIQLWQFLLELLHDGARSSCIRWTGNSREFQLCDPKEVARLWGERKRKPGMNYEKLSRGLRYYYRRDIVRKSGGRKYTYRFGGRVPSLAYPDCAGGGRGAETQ
The following applies: protein: recombinant; tags: N-terminal GST; dsDNA, one strand shown. Summed up:
as §1

The target in test [15] is T9, ELF3 (Homo sapiens, UniProt P78545 1-371).
T9 sequence: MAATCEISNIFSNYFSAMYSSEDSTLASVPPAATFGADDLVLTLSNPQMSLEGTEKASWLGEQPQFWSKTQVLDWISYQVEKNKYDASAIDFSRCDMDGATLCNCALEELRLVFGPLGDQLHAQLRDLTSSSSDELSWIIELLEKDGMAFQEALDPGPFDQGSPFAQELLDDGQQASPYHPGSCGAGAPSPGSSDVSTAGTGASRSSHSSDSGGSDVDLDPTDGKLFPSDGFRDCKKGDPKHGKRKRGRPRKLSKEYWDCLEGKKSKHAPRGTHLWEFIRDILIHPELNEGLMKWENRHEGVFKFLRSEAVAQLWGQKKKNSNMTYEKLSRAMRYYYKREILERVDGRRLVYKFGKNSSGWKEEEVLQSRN
The following applies: protein: recombinant; tags: N-terminal GST; dsDNA, one strand shown. Summed up: as §1

For test [16], the target named is CRX (Homo sapiens, UniProt O43186 1-299). As to conditions: protein: recombinant; tags: N-terminal GST; dsDNA, one strand shown. Summed up: as §1
Test [17] has as its target ETV1 (Homo sapiens, UniProt P50549 1-477). As to conditions: protein: recombinant; tags: N-terminal GST; dsDNA, one strand shown. Summed up: as §1

ETV5, sequence (P41161 whole entry): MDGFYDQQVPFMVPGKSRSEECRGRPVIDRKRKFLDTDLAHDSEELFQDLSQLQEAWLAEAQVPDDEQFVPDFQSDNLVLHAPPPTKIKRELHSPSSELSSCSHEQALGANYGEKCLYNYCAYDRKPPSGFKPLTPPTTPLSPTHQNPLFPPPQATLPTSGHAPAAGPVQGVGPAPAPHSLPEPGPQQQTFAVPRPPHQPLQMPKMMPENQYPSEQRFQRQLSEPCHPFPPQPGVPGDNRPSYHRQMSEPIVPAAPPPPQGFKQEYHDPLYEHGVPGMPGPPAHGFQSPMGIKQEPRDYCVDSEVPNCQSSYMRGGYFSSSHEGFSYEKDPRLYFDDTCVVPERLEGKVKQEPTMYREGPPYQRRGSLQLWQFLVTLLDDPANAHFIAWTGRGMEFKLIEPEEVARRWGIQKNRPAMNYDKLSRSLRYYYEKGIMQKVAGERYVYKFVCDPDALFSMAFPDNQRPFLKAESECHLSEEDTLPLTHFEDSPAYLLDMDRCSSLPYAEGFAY
HSF1, sequence (Q00613 whole entry): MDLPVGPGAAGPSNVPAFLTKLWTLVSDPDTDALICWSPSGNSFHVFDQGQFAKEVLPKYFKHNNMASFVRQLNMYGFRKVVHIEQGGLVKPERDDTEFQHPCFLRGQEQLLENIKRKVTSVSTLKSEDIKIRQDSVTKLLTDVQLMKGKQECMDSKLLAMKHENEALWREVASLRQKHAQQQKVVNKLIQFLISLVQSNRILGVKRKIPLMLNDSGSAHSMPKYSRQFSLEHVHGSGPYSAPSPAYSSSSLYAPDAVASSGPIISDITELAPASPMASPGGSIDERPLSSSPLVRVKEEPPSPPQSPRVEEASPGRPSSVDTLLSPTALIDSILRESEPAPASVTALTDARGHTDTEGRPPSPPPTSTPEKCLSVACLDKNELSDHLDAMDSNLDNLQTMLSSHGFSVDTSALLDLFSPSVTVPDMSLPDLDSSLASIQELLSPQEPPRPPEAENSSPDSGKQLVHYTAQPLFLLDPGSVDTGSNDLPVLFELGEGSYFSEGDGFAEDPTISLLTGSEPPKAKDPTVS
CRX, sequence (O43186 whole entry): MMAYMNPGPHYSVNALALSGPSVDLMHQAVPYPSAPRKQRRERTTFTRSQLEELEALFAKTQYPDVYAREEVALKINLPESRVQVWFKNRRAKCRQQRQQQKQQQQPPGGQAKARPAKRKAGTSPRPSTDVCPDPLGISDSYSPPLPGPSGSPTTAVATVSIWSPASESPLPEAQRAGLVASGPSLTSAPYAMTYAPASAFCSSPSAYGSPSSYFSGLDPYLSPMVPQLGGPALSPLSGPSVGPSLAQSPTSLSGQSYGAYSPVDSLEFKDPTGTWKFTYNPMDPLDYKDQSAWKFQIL
ELF4, sequence (Q99607 whole entry): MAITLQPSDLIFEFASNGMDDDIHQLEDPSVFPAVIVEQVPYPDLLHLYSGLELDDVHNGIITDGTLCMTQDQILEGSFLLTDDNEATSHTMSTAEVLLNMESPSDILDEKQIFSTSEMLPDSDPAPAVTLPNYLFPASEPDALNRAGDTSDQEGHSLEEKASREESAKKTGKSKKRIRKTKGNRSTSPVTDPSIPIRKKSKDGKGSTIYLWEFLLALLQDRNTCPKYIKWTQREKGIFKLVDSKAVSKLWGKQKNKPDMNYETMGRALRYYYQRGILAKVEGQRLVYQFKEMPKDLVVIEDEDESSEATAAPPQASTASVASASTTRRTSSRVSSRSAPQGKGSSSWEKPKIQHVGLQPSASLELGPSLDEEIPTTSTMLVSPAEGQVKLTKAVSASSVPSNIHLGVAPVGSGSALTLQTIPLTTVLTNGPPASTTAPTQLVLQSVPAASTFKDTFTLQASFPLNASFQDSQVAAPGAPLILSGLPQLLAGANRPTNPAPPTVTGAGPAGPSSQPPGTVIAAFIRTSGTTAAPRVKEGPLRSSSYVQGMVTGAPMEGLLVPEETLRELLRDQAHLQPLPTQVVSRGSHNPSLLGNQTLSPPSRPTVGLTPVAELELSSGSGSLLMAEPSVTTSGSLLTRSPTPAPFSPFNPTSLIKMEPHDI
SPIB, sequence (Q01892 whole entry): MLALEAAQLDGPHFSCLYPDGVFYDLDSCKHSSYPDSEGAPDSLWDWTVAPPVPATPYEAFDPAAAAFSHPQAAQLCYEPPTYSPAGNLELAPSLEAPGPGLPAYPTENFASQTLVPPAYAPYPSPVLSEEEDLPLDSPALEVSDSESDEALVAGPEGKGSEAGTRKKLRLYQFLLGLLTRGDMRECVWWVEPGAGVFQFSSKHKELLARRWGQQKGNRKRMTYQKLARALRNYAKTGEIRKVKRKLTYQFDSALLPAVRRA
ELF1, sequence (P32519 whole entry): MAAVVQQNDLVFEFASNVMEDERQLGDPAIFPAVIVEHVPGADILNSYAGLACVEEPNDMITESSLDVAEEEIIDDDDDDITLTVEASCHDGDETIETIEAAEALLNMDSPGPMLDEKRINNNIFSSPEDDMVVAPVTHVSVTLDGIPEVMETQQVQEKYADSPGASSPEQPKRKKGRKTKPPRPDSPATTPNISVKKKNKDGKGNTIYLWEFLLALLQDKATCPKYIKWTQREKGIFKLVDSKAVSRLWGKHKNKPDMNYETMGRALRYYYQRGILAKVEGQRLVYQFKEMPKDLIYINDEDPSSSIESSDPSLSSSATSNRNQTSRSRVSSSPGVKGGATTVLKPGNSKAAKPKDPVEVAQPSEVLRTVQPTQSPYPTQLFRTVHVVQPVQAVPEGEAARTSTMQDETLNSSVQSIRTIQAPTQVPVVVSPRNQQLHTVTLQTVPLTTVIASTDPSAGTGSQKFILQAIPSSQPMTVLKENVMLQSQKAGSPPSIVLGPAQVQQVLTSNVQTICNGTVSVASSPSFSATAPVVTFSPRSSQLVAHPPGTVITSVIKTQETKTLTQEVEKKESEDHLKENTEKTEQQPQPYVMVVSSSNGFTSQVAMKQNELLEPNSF
ETV1, sequence (P50549 whole entry): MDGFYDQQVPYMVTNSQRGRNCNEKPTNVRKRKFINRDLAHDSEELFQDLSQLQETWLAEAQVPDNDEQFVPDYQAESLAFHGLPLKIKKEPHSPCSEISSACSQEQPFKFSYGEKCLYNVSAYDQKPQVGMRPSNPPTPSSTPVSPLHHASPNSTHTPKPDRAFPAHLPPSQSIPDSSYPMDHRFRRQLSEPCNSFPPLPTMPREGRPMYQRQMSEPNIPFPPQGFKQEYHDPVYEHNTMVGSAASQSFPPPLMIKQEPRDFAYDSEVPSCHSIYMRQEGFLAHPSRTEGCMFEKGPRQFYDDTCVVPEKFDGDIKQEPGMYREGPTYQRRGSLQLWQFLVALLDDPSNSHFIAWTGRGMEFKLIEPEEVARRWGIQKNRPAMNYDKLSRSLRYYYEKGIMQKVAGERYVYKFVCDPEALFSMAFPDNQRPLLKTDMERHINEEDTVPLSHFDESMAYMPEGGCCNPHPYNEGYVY

With AGCTAA, the binding signal was 1.08 fold enrichment (6-mer frequency, TF over GST control) in [1]; 1.05 fold enrichment (6-mer frequency, TF over GST control) in [2]; 1.06 fold enrichment (6-mer frequency, TF over GST control) in test [3]; 1.02 fold enrichment (6-mer frequency, TF over GST control) in test [4]; 1.08 fold enrichment (6-mer frequency, TF over GST control) in test [5]; 1.08 fold enrichment (6-mer frequency, TF over GST control) in test [6]. The binding signal in [7] was 1.01 fold enrichment (6-mer frequency, TF over GST control); in test [8], 1.01 fold enrichment (6-mer frequency, TF over GST control); in test [9], 1.03 fold enrichment (6-mer frequency, TF over GST control); in test [10] it was 1.06 fold enrichment (6-mer frequency, TF over GST control); in [11], 1.27 fold enrichment (6-mer frequency, TF over GST control); in test [12] it was 1.14 fold enrichment (6-mer frequency, TF over GST control). The binding signal in [13] was 1.1 fold enrichment (6-mer frequency, TF over GST control); in test [14], 1.01 fold enrichment (6-mer frequency, TF over GST control); in [15], 1.09 fold enrichment (6-mer frequency, TF over GST control); in test [16], 1.65 fold enrichment (6-mer frequency, TF over GST control); in [17] it was 1.1 fold enrichment (6-mer frequency, TF over GST control).

(Values after article PMC7862700, “An all-to-all approach to the identification of sequence-specific readers for epigenetic DNA modifications on cytosine”.)
